According to the supplement of paper PMC11417369:
± gives the standard deviation of the averaged measurements. In all, about 25,000 sequences were measured (“ln(normalized median fluorescence intensity)”: median about 7.9, highest 2% from about 11 on). The full list was thinned out, with the highest values kept by preference.

These sequences were tested on PfAP2-I AP2 domain 3 (GST-tagged) (assay: gcPBM binding intensity (ln(normalized median fluorescence intensity)); higher = stronger DNA binding).
How it was run: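 For binding intensity, the highest Masliner-normalised natural-log median intensity across replicate spots of either probe orientation was taken. Protein bound to the array was stained with Alexa488 anti-GST antibody and scanned at 488 nm. The protein, GST-tagged P. falciparum DNA-binding domains from E. coli at about 25 μg on average, had been applied for 1 h to an Agilent 4 × 180k array of primer-extended double-stranded 36-bp intergenic genomic probes and negative controls.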
With “TATACATATGTATGCACACATACATACACATAGAAT [CACACA_site3480]” the “gcPBM binding intensity (ln)” value was 8.8 ± 0.13. With “ATATATATATTATATGCACACTAATAAGACTATTTA [CACACA_site5880]” the “gcPBM binding intensity (ln)” value was 9.66 ± 0.11. For “ATAAAATACAAAGGGACACACATATGAGTCTACAAA [CACACA_site3092]”, the “gcPBM binding intensity (ln)” value was 7.54 ± 0.6. With “AAATACCTGATATATACACACTATGTTTTTCTTTTT [CACACA_site6680]” the “gcPBM binding intensity (ln)” value was 7.77 ± 0.81. For “AGGAAAATTATGAATGGTACAGAATATATTAGGAGA [XGTACX_site6282]”, the “gcPBM binding intensity (ln)” value was 8.05 ± 0.74. For “ATATATATATAGTGCACACTTAAGAATATAAAGAGG [CACACA_site1151]”, the “gcPBM binding intensity (ln)” value was 11.5 ± 0.3. In the case of “TTTTACATATACATGTGTACATAACAAAGAATGTTT [XGTACX_site2406]”, the “gcPBM binding intensity (ln)” value is reported as 7.88 ± 0.57. In the case of “AGATAAAATATATATGCACACACATATATATTTCAT [CACACA_site9183]”, the “gcPBM binding intensity (ln)” value is reported as 9.255 ± 0.007. “CAACAACAAATGAGAAGTACATAAATATTAACAATA [XGTACX_site4625]” was tested, and the “gcPBM binding intensity (ln)” value was 7.68 ± 0.4. With CTTAAAATATATTTAGTGCATATACTAATATATTAT the “gcPBM binding intensity (ln)” value was 10.2 ± 0.45. In the case of “AAAAAATTAAAAATCACACATAAATATATATAAAAA [CACACA_site4192]”, the “gcPBM binding intensity (ln)” value is reported as 7.53 ± 0.67. With “ATAATAATAAAATATATATACAAAGGTGAAATTATA [TGCATGCA_negctrl_site197]” the “gcPBM binding intensity (ln)” value was 7.96 ± 0.58. With “GTAGACATTATAATGGTGCAAAAAAATTAACAAAAA [GTGCAC_site9891]” the “gcPBM binding intensity (ln)” value was 10.9 ± 0.3. With CAACCTTTTTTGTTGGTGCATAATTTTTTTTTCTTT the “gcPBM binding intensity (ln)” value was 10.9 ± 0.52. For “TTTTTTATTGTGATACGTATATTATTTTATGATAAA [CACACA_negctrl_site1591]”, the “gcPBM binding intensity (ln)” value was 8.04 ± 0.6. In the case of TTACGCTGCTATATAGTGCACATAATATATGACCTG, the “gcPBM binding intensity (ln)” value is reported as 11 ± 0.24. In the case of “TATTTCTTATTACATACACACATATACATAGATGAC [CACACA_site5729]”, the “gcPBM binding intensity (ln)” value is reported as 8 ± 0.55. For “AGGAAATTTTTTTTTTTTTTTTTTTTTTTTTTTTAC [TGCATGCA_negctrl_site170]”, the “gcPBM binding intensity (ln)” value was 7.5 ± 0.56. “TAAATGCACATATACACACACCCAATTTTAAGTTTT [CACACA_site7428]” was tested, and the “gcPBM binding intensity (ln)” value was 9.31 ± 0.3. For “TGGAAACAATGACACACACACAAAAAAAAAAAAAAA [CACACA_site7494]”, the “gcPBM binding intensity (ln)” value was 7.97 ± 0.56. For “TTGCATATTTCTAATTGTACATTATTTTATTTTATA [XGTACX_site8451]”, the “gcPBM binding intensity (ln)” value was 7.75 ± 0.54. “TTCTTGTTCCTGAAAGTGCATATAACAAAAATAACA [GTGCAC_site9635]” was tested, and the “gcPBM binding intensity (ln)” value was 9.99 ± 0.3. In the case of “TTTTCATTCTTTTCCTTTGATTTACAATAGTATATT [GTGCAC_negctrl_site687]”, the “gcPBM binding intensity (ln)” value is reported as 7.72 ± 0.79. TTTTTTTTTTTTTTGGTGCGTTTATATATAAATATA was tested, and the “gcPBM binding intensity (ln)” value was 10.4 ± 0.86. For “AAAAGGAGAAATATTGCACACGTGCAAAATGGTATG [CACACA_site4300]”, the “gcPBM binding intensity (ln)” value was 11.3 ± 0.085. With “ACATACTCAAATAGCACACACATAAATAAAAATGTA [CACACA_site3864]” the “gcPBM binding intensity (ln)” value was 8.42 ± 0.099. For “AGTAGGCATATTGGTTGTACAAAAAAATTATGCACC [XGTACX_site8925]”, the “gcPBM binding intensity (ln)” value was 11.2 ± 0.61. “GCTTCTTAATATCATACACACATAGATATATTTATA [CACACA_site5676]” was tested, and the “gcPBM binding intensity (ln)” value was 8.11 ± 0.58. “AAATTTATTATATATACATGCAATCATAAATAATGT [TGCATGCA_site539]” was tested, and the “gcPBM binding intensity (ln)” value was 7.68 ± 0.48. For “AAAAATGGAATTATCTGTACATATATAGTTTTTAAA [XGTACX_site5580]”, the “gcPBM binding intensity (ln)” value was 7.44 ± 0.33. In the case of “TGAAAAAAAAAAAAAAAAAAAAGAAAAAAAAAAAAA [CACACA_negctrl_site709]”, the “gcPBM binding intensity (ln)” value is reported as 7.82 ± 1.2. For “TAAAATATGTCATGGGTGCTTCTTTTTATACCTATG [GTGCAC_site9888]”, the “gcPBM binding intensity (ln)” value was 8.49 ± 0.38. For “GTGCATAAATCATACACACACACATATATATATATA [CACACA_site2423]”, the “gcPBM binding intensity (ln)” value was 10.4 ± 0.67. With “TAAATAGTTATAAAAGTGCAAAAAAAAAAAAAAAAA [GTGCAC_site9550]” the “gcPBM binding intensity (ln)” value was 10.1 ± 0.53. With TTTTTATTTTCATATGTGCACTTATATATATATATA the “gcPBM binding intensity (ln)” value was 10.82 ± 0.099. In the case of “CACTAAATAAGGAAAGTGCATAAAATAAAGGTTATA [GTGCAC_site9793]”, the “gcPBM binding intensity (ln)” value is reported as 10.4 ± 0.26. “AGATTATATAAAAAAGTGCATATTTTCATTTTTTTT [GTGCAC_site9448]” was tested, and the “gcPBM binding intensity (ln)” value was 9.07 ± 0.13. “TATATACGCAAACACACACACACATACACCCACATA [CACACA_site1724]” was tested, and the “gcPBM binding intensity (ln)” value was 8.09 ± 0.31. With “AGGATATGCAGACACACACACATATAGATTTATATA [CACACA_site7100]” the “gcPBM binding intensity (ln)” value was 7.74 ± 0.55. TTAATATATTATCTGGTGCATAAACACGTTATACCT was tested, and the “gcPBM binding intensity (ln)” value was 11.3 ± 0.64. For “TTATACCTATATTTAACACACATTTGATAAAGTGCC [CACACA_site6732]”, the “gcPBM binding intensity (ln)” value was 7.76 ± 0.61. “ATAAATATTATTTTACGTACATATTTATGAAGTATT [XGTACX_site8746]” was tested, and the “gcPBM binding intensity (ln)” value was 7.92 ± 0.29. For “ATCAACATTACATTTAGTACACATATATTTCTATGT [XGTACX_site4436]”, the “gcPBM binding intensity (ln)” value was 8.16 ± 0.36. With “AACATACATAAACACACACACACACCCACAGAGACA [CACACA_site4430]” the “gcPBM binding intensity (ln)” value was 8.32 ± 0.22. “TATATACATATATGCACACAAAAAAATATATATTTT [CACACA_site1729]” was tested, and the “gcPBM binding intensity (ln)” value was 8.99 ± 0.11.
